Source: PubChem BioAssay
For some assays here: Measured potencies and affinities stand elsewhere. Calls of active or inactive are those of the source. Unless noted, no rule for the calls is given here.

Experiments:
[1] = antimalarial activity against Dd2 strain (AID 2302;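 active = growth inhibition above 50% at the single 2 µM test dose, taken to imply half-maximal potency below 2 µM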;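 also: 0% = DMSO untreated growth and 100% = chloroquine plus artemisinin killed control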); conditions: P. falciparum Dd2 in RBCs, LDH growth readout, 72 h; at 2 µM; stronger effect = higher value
[2] = HepG2 cytotoxicity, primary screen, cytotoxicity control for P. falciparum antimalarial project, cell-based, ATP luminescence (AID 2303;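 active = inhibition above 50%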;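 also: 0% = DMSO wells and 100% = digitonin-killed cells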); conditions: HepG2 viability, 24-48 h, at 10 µM, stronger effect = higher value
[3] = biological target: L-lactate dehydrogenase (Plasmodium falciparum (isolate CDC / Honduras)) (UniProt Q27743); experiment: PfLDH activity inhibition – cell lysate, 3D7 strain, counter-screen for P. falciparum growth inhibition project (AID 2304);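 also: 0% = vehicle and 100% = reference inhibitor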; conditions: P. falciparum 3D7 crude extract, LDH APAD/NBT absorbance; at 2 µM; stronger effect = higher value
Chain of L-lactate dehydrogenase (Plasmodium falciparum (isolate CDC / Honduras)) (Q27743 whole entry, looked up): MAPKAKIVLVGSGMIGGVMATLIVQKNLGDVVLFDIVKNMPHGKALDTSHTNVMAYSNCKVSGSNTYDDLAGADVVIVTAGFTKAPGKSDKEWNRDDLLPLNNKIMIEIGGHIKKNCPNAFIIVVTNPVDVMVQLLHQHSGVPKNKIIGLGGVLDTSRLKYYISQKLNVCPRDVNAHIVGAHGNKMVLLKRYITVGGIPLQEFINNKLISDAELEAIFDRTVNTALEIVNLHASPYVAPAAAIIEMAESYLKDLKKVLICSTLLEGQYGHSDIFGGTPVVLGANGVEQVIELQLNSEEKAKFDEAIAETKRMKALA

[4] = inhibition of 3D7 malaria parasite growth – strain 3D7 (AID 2306);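 also: 0% = DMSO wells and 100% = chloroquine plus artemisinin control wells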; conditions: P. falciparum 3D7 erythrocytic growth, LDH absorbance, 72 h; at 2 µM; stronger effect = higher value
[5] = biological target: Calcium-dependent protein kinase 1 (Plasmodium falciparum (isolate 3D7)) (UniProt P62344); experiment: PfCDPK1 kinase inhibitors, biochemical, TCAMS library (AID 1159585; cut-off not given, nearly all actives have IC50 up to about 0.98 µM;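 also: inhibitors leave more ATP so luminescence rises with inhibition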); conditions: recombinant PfCDPK1, Kinase-Glo ATP depletion luminescence
Chain of Calcium-dependent protein kinase 1 (Plasmodium falciparum (isolate 3D7)) (P62344 whole entry, looked up): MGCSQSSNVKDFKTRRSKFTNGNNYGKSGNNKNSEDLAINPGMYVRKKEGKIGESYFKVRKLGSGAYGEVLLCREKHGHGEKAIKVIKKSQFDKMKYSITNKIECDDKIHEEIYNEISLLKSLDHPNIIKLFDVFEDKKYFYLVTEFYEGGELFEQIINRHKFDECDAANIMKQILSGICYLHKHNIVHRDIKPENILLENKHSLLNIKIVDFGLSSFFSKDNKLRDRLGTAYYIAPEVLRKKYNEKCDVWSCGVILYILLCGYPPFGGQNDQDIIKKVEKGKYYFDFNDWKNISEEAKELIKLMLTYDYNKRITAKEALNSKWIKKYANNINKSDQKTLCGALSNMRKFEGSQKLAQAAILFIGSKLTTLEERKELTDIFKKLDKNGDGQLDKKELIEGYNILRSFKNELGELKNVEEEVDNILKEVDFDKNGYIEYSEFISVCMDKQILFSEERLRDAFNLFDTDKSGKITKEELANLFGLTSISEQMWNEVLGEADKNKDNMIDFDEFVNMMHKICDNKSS

[6] = biological target: Plasmodium falciparum protein kinase 6 (PK6, PF3D7_1337100) (UniProt Q8IDW1); experiment: PfPK6 kinase inhibitors, biochemical, TCAMS library (AID 1159586); conditions: recombinant PfPK6, Kinase-Glo ATP depletion luminescence
Chain of Plasmodium falciparum protein kinase 6 (PK6, PF3D7_1337100) (Q8IDW1 1-305): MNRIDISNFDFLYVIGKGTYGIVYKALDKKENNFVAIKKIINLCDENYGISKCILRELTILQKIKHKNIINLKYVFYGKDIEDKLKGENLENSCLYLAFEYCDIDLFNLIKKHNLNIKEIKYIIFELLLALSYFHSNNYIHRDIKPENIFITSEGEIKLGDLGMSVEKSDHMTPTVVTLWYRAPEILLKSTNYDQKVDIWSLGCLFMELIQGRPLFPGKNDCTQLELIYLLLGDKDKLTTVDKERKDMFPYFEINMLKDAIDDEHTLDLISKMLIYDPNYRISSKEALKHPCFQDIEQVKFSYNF

[7] = biological target: Protein kinase 7 (PK7), Plasmodium falciparum 3D7 (PF3D7_0213400) (UniProt Q7YTF7); experiment: inhibition of Plasmodium PK7 catalytic activity – biochemical, TCAMS antimalarial set, Kinase-Glo luminescence (AID 1159587); conditions: recombinant PfPK7, Kinase-Glo ATP depletion luminescence
Chain of Protein kinase 7 (PK7), Plasmodium falciparum 3D7 (PF3D7_0213400) (Q7YTF7 1-343): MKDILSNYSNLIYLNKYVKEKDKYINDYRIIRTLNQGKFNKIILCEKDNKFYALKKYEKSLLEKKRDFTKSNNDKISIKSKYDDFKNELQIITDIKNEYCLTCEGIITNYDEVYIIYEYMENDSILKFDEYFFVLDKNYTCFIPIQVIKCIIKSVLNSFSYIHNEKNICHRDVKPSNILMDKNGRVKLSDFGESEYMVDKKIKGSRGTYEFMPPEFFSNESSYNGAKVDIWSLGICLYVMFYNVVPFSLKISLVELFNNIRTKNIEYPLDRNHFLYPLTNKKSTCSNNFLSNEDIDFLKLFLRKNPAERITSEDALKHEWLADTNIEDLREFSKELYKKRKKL

[8] = biological target: Calcium-dependent protein kinase 4 (Plasmodium falciparum (isolate 3D7)) (UniProt Q8IBS5); experiment: PfCDPK4 kinase inhibitors, biochemical, TCAMS library (AID 1159588; cut-off not given, nearly all actives have IC50 up to about 0.91 µM); conditions: recombinant PfCDPK4, Kinase-Glo ATP depletion luminescence
Chain of Calcium-dependent protein kinase 4 (Plasmodium falciparum (isolate 3D7)) (Q8IBS5 whole entry, looked up): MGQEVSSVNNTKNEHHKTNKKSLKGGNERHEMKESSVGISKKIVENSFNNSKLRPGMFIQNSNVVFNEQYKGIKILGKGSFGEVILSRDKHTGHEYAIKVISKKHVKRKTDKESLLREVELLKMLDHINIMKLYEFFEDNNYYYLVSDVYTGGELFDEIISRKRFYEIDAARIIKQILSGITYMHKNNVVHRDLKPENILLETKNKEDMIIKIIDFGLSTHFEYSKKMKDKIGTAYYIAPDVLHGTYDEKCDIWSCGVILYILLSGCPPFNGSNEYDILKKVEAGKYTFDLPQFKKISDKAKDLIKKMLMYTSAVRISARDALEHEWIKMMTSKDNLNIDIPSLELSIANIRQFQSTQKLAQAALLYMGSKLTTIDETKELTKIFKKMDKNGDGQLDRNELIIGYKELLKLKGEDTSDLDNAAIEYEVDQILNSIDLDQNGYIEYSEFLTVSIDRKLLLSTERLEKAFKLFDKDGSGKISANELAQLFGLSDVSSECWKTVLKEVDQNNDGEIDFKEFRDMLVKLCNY

FC(F)(F)c1ccc2nc(-c3cccc(-c4cccc(CN5CCN(c6ccncc6)CC5)c4)c3)[nH]c2c1
inactive: inhibition [3] 3% | outcome [5] | outcome [6] | outcome [7] | outcome [8]
active: growth inhibition [1] 99% | inhibition [2] 93% | growth inhibition [4] 100%

CN1CCN(c2ccnc3ccc(NC(=O)Nc4ccc(-c5ccncc5)c5ccccc45)cc23)CC1
inactive: inhibition [3] -4% | outcome [5] | outcome [6] | outcome [7] | outcome [8]
active: growth inhibition [1] 84% | inhibition [2] 76% | growth inhibition [4] 101%

c1cc(CN2CCN(c3ccncc3)CC2)cc(-c2ccc(-c3nc4ccccc4[nH]3)cc2)c1
active: growth inhibition [1] 100% | inhibition [2] 60% | growth inhibition [4] 100%
inactive: inhibition [3] -11% | outcome [5] | outcome [6] | outcome [7] | outcome [8]

NC(=O)c1cccc(CNCc2ccc(-c3cccc(-c4nc5ccccc5[nH]4)c3)cc2)c1
inactive: inhibition [2] 29% | inhibition [3] 3% | outcome [5] | outcome [6] | outcome [7] | outcome [8]
active: growth inhibition [1] 94% | growth inhibition [4] 101%

Cc1cc2ccc(/C=C/C(=O)NC3CCC(CCN4CCc5ccc(C#N)cc5CC4)CC3)cc2[nH]1 (stereo unspecified)
inactive: inhibition [2] 19% | inhibition [3] -1% | outcome [5] | outcome [6] | outcome [7] | outcome [8]
active: growth inhibition [1] 56% | growth inhibition [4] 84%

CN1CCCc2ccc(NC(=O)c3ccc(-c4cc(C(F)(F)F)nn4C)s3)cc2C1
inactive: growth inhibition [1] 34% | inhibition [2] 16% | inhibition [3] -1% | outcome [5] | outcome [6] | outcome [7] | outcome [8]
active: growth inhibition [4] 88%

CN1CCCN(Cc2cccc(-c3ccc(NC(=O)c4cccc(C#N)c4)cc3)c2)CC1
active: growth inhibition [1] 96% | growth inhibition [4] 102%
inactive: inhibition [2] 27% | inhibition [3] -6% | outcome [5] | outcome [6] | outcome [7] | outcome [8]

CCC1(C)N=C(N)N=C(N)N1c1ccccc1 (stereo unspecified)
inactive: growth inhibition [1] -2% | inhibition [2] 6% | inhibition [3] 0% | outcome [5] | outcome [6] | outcome [7] | outcome [8]
active: growth inhibition [4] 98%

CN1CCN(CCCN(Cc2cccc(-c3ccc(CNCCc4ccccc4)cc3)c2)C(=O)Nc2ccccc2)CC1
inactive: inhibition [3] 3% | outcome [5] | outcome [6] | outcome [7] | outcome [8]
active: growth inhibition [1] 91% | inhibition [2] 61% | growth inhibition [4] 100%

Cc1cc(N[C@@H](Cc2ccccc2)C(=O)NCCc2ccccc2)nc(NCCc2ccccc2)n1
active: growth inhibition [1] 57% | growth inhibition [4] 100%
inactive: inhibition [2] -4% | inhibition [3] -2% | outcome [5] | outcome [6] | outcome [7] | outcome [8]

Cc1cc(N[C@@H](Cc2ccccc2)C(=O)NCc2cccs2)nc(NCCc2ccccn2)n1
inactive: growth inhibition [1] 49% | inhibition [2] -4% | inhibition [3] -2% | outcome [5] | outcome [6] | outcome [7] | outcome [8]
active: growth inhibition [4] 93%

Cc1ccccc1NC(=O)NC1CCN(CCCCCNC(=O)/C=C/c2ccc(Cl)c(Cl)c2)CC1
inactive: growth inhibition [1] 20% | inhibition [2] 13% | inhibition [3] -6% | outcome [5] | outcome [6] | outcome [7] | outcome [8]
active: growth inhibition [4] 102%

CCCCOP(=O)(COc1ccc(CCN(CC(O)COc2cccc3[nH]c4ccccc4c23)CC(O)COc2cccc3[nH]c4ccccc4c23)cc1)C1CCCCC1 (stereo unspecified)
active: growth inhibition [1] 92% | growth inhibition [4] 89%
inactive: inhibition [2] 7% | inhibition [3] 4% | outcome [5] | outcome [6] | outcome [7] | outcome [8]

Cc1cc(N[C@@H](CC(C)C)C(=O)NCc2cccc(F)c2)nc(NCCc2ccccc2)n1
inactive: growth inhibition [1] 33% | inhibition [2] 6% | inhibition [3] -1% | outcome [5] | outcome [6] | outcome [7] | outcome [8]
active: growth inhibition [4] 88%

CC(C)(C)c1ccc(NC(=O)c2ccc(CN3CCCN(CC4CCCCC4)CC3)cc2)cc1
active: growth inhibition [1] 64% | inhibition [2] 54% | growth inhibition [4] 99%
inactive: inhibition [3] -1% | outcome [5] | outcome [6] | outcome [7] | outcome [8]

Cc1ccc(S(=O)(=O)NC2CCN(c3ccnc4cc(Cl)ccc34)C2)cc1 (stereo unspecified)
active: growth inhibition [1] 90% | growth inhibition [4] 99%
inactive: inhibition [2] 21% | inhibition [3] -3% | outcome [5] | outcome [6] | outcome [7] | outcome [8]

Cc1ccc(N2CCc3c(-c4cc5cccnc5nc4C)cc(C)nc32)c(Cl)c1
inactive: inhibition [2] -14% | inhibition [3] 3% | outcome [5] | outcome [6] | outcome [7] | outcome [8]
active: growth inhibition [1] 90% | growth inhibition [4] 96%

Cc1nc2ccc(/C=C/C(=O)NC3CCC(CCN4CCc5ccc(C#N)cc5CC4)CC3)cc2[nH]1 (stereo unspecified)
inactive: growth inhibition [1] 21% | inhibition [2] 7% | inhibition [3] -2% | outcome [5] | outcome [6] | outcome [7] | outcome [8]
active: growth inhibition [4] 88%

CCN(CC)CCCn1c(N)c(-c2nc3ccccc3[nH]2)c2nc(C#N)c(C#N)nc21
inactive: inhibition [2] 8% | inhibition [3] 2% | outcome [5] | outcome [6] | outcome [7] | outcome [8]
active: growth inhibition [1] 99% | growth inhibition [4] 100%

O=c1cc(NCCCNCc2cc3c(Cl)cccc3s2)[nH]c2ccccc12
active: growth inhibition [1] 57% | growth inhibition [4] 102%
inactive: inhibition [2] 6% | inhibition [3] -7% | outcome [5] | outcome [6] | outcome [7] | outcome [8]

CN1CCCN(c2ccnc3cc4c(cc23)N(C(=O)c2ccc(Cl)cc2Cl)CC4)CC1
active: growth inhibition [1] 51% | growth inhibition [4] 100%
inactive: inhibition [2] 6% | inhibition [3] -2% | outcome [5] | outcome [6] | outcome [7] | outcome [8]

Fc1ccc2nc(-c3ccc(-c4ccc(CN5CCC(CCN6CCCCC6)CC5)cc4)cc3)[nH]c2c1
active: growth inhibition [1] 100% | inhibition [2] 98% | growth inhibition [4] 100%
inactive: inhibition [3] -9% | outcome [5] | outcome [6] | outcome [7] | outcome [8]

CN(C)CCOc1ccc2c(c1)OC(C)(C)C=C2c1cccc2ccccc12
active: inhibition [2] 66% | growth inhibition [4] 95%
inactive: growth inhibition [1] 48% | inhibition [3] -2% | outcome [5] | outcome [6] | outcome [7] | outcome [8]

COc1c(CNCCCCCCNCc2cc(Cl)c3ccccc3c2OC)cc(Cl)c2ccccc12
active: inhibition [2] 100% | growth inhibition [4] 96%
inactive: growth inhibition [1] 45% | inhibition [3] -4% | outcome [5] | outcome [6] | outcome [7] | outcome [8]

COc1ccc(CN2CCC2=O)c(OC)c1
active: growth inhibition [1] 96% | growth inhibition [4] 98%
inactive: inhibition [2] 0% | inhibition [3] -6% | outcome [5] | outcome [6] | outcome [7] | outcome [8]

CC(C)Nc1nc(NCCc2cnc[nH]2)nc(NCc2ccc(Cl)c(Cl)c2)n1
inactive: growth inhibition [1] -1% | inhibition [2] -3% | inhibition [3] 7% | outcome [5] | outcome [6] | outcome [7] | outcome [8]
active: growth inhibition [4] 88%

COc1ccc2ncc(F)c(CCN3CC[C@H](NC(=O)c4ccc5c(n4)NC(=O)CS5)[C@H](O)C3)c2n1
inactive: inhibition [2] 20% | inhibition [3] 0% | outcome [5] | outcome [6] | outcome [7] | outcome [8]
active: growth inhibition [1] 88% | growth inhibition [4] 88%

COc1ccc(C2CC(c3cccs3)=NN2C(=O)COc2cccc3c2CCCC3O)cc1OC (stereo unspecified)
inactive: inhibition [2] 5% | inhibition [3] 3% | outcome [5] | outcome [6] | outcome [7] | outcome [8]
active: growth inhibition [1] 62% | growth inhibition [4] 93%

COc1cc2nc(SCC(C)C)n(CCCn3ccnc3)c(=N)c2cc1OC
active: growth inhibition [1] 78% | growth inhibition [4] 99%
inactive: inhibition [2] 15% | inhibition [3] -2% | outcome [5] | outcome [6] | outcome [7] | outcome [8]

Cc1sc2nc(CSc3ccccc3)nc(N3CCN(CC(=O)N4CCCC4)CC3)c2c1C
inactive: inhibition [2] 19% | inhibition [3] 2% | outcome [5] | outcome [6] | outcome [7] | outcome [8]
active: growth inhibition [1] 69% | growth inhibition [4] 91%

Cc1c(Cl)cccc1NC(=S)NN=Cc1ccccn1
active: growth inhibition [1] 85% | inhibition [2] 58% | growth inhibition [4] 99%
inactive: inhibition [3] 5% | outcome [5] | outcome [6] | outcome [7] | outcome [8]

O=C(Nc1ccc2c(c1)CCC2)c1cnc(N2CCN(c3ccncc3)CC2)c(Cl)c1
active: growth inhibition [4] 100%
inactive: growth inhibition [1] 48% | inhibition [2] 33% | inhibition [3] 2% | outcome [5] | outcome [6] | outcome [7] | outcome [8]

CCOC(=O)CC[C@H](NC(=O)c1ccc(NS(=O)(=O)c2ccc(-c3cnc(N)[nH]c3=O)cc2)cc1)C(=O)OCC
active: growth inhibition [4] 95%
inactive: growth inhibition [1] 2% | inhibition [2] 5% | inhibition [3] 4% | outcome [5] | outcome [6] | outcome [7] | outcome [8]

Cc1[nH]c(C)c(-c2ccc(-c3ccc(F)cc3)nc2)c(=O)c1Br
inactive: inhibition [2] 15% | inhibition [3] 0% | outcome [5] | outcome [6] | outcome [7] | outcome [8]
active: growth inhibition [1] 96% | growth inhibition [4] 97%

CCn1c(Sc2ccc(C#N)c([N+](=O)[O-])c2)nnc1-c1ccc(OC)cc1
inactive: inhibition [2] -8% | inhibition [3] 2% | outcome [5] | outcome [6] | outcome [7] | outcome [8]
active: growth inhibition [1] 94% | growth inhibition [4] 98%

Cc1cccc2[nH]c(-c3cccc(-c4cccc(NC(=O)COc5ccccc5C(N)=O)c4)c3)nc12
active: growth inhibition [1] 88% | growth inhibition [4] 100%
inactive: inhibition [2] 22% | inhibition [3] -2% | outcome [5] | outcome [6] | outcome [7] | outcome [8]

CC1(C)N=C(N)N=C(N)N1OCc1ccc2c(c1)OCO2
active: growth inhibition [1] 86% | inhibition [2] 66% | growth inhibition [4] 93%
inactive: inhibition [3] -3% | outcome [5] | outcome [6] | outcome [7] | outcome [8]
